Data from the supplement of paper PMC13094657.
± gives the standard deviation of the averaged measurements.

Tests used:
MDA-MB-231 [1] = test: cell viability relative to vehicle unstimulated control (fraction); higher = more viable cells; details: pre-treatment time: 18 h then 24 h IFNg/TNF
MDA-MB-231 [2] = test: kynurenine production, fold change vs DMSO IFNg/TNF control; higher = more kynurenine produced (less inhibition); details: pre-treatment time: 18 h then 24 h IFNg/TNF
Method in brief: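 MDA-MB-231 cells (7 × 10^4/well, 96-well plates, seeded 24 h earlier) were pre-treated 18 h with each natural product in 0.1% DMSO, then stimulated 24 h with IFNγ (1 U/ml) and TNF (6.25 ng/ml) at 37°C. Supernatant kynurenine was read at 492 nm after trichloroacetic acid and p-dimethylaminobenzaldehyde treatment, against 0–100 μM standards. Kynurenine production is the fold change over cytokine-stimulated vehicle wells on the same plate, averaged over duplicate plates in the first screening round.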
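Wherever cell viability relative to vehicle unstimulated control is given: viability of the cells left after supernatant collection, read with Deep Blue dye added for 4 h, as absorbance at 570 nm minus 600 nm.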

SMILES	cell viability (MDA-MB-231 [1])	kynurenine production (MDA-MB-231 [2])
C[C@@H]1O[C@@H](O[C@H]2[C@H](O[C@H]3CC[C@@]4(C)[C@@H](CC[C@]5(C)[C@@H]4CC=C4[C@@H]6CC(C)(C)CC[C@]6(C(=O)O[C@@H]6O[C@H](CO[C@@H]7O[C@H](CO)[C@@H](O[C@@H]8O[C@@H](C)[C@H](O)[C@@H](O)[C@H]8O)[C@H](O)[C@H]7O)[C@@H](O)[C@H](O)[C@H]6O)CC[C@]45C)[C@]3(C)CO)OC[C@H](O)[C@@H]2O)[C@H](O)[C@H](O)[C@H]1O [Hederacoside C] (compound dose: 10 uM)	1.05 ± 0.024	1.25 ± 0.18
C=C1[C@H](OC(=O)C(C)C)[C@@H](O)[C@@H](OC(=O)c2cccnc2)C(C)(C)/C=C/[C@H](C)[C@H](OC(C)=O)[C@@]2(O)C[C@@](C)(OC(C)=O)[C@H](OC(=O)c3ccccc3)[C@@H]2[C@H]1OC(C)=O [Jatrophane 3] (compound dose: 10 uM)	1.04 ± 0.056	0.82 ± 0.18
CN1CCC[C@H]1c1cccnc1 [(-)-nicotine] (compound dose: 10 uM)	0.978 ± 0.08	1.04 ± 0.11
CC(CC(=O)C[C@@H](C)[C@H]1CC(=O)[C@@]2(C)C3=C(C(=O)C[C@]12C)[C@@]1(C)CC[C@H](O)C(C)(C)[C@@H]1C[C@@H]3O)C(=O)O (some centres not stated) [Ganoderic acid B] (compound dose: 10 uM)	0.95 ± 0.032	0.774 ± 0.18
CC1(C)CCC2(CO)C(=C3C=CC4C5(C)CCC(OC6OC(COC7OC(CO)C(O)C(O)C7O)C(OC7OC(CO)C(O)C(O)C7O)C(O)C6O)CC5C(C)(CO)CC4(C)C3(C)CC2O)C1 (configuration not stated) [Clinodiside A] (compound dose: 10 uM)	0.918 ± 0.029	1.03 ± 0.2
C=C1C(=O)[C@]23[C@H](O)[C@H]1CC[C@H]2[C@@]12CO[C@]3(O)[C@@H](O)[C@@H]1C(C)(C)CC[C@@H]2O [Oridonin] (compound dose: 10 uM)	0.917 ± 0.017	0.73 ± 0.054
CC(C)(O)[C@@H]1CC[C@](C)([C@H]2[C@@H](O)C[C@@]3(C)[C@@H]4C[C@H](O)[C@H]5C(C)(C)[C@@H](O[C@@H]6OC[C@@H](O)[C@H](O)[C@H]6O[C@@H]6O[C@H](CO)[C@@H](O)[C@H](O)[C@H]6O)CC[C@@]56C[C@@]46CC[C@]23C)O1 [Astragaloside III] (compound dose: 10 uM)	1.03 ± 0.069	0.822 ± 0.018
C/C1=C\CCC2=C[C@@H](OC2=O)c2c(C)coc2C1 [Linderalactone] (compound dose: 10 uM)	0.998	0.815 ± 0.018
C[C@@]12C[C@H](c3ccoc3)O[C@@]13C[C@H](OC3=O)[C@H]1[C@H]2C[C@@H]2C[C@H]1C(=O)O2 [Diosbulbin B] (compound dose: 10 uM)	0.78 ± 0.24	0.779 ± 0.13
CC1CCC2(O)C(C)(C)C3CCC2(C)C1C3 (configuration not stated) [Patchouli alcohol] (compound dose: 10 uM)	0.994 ± 0.013	1.04 ± 0.064
C[C@@]12C[C@@]3(O)O[C@@H](O1)[C@]1(COC(=O)c4ccccc4)[C@@H]3C[C@]12O[C@@H]1O[C@H](COC(=O)c2ccccc2)[C@@H](O)[C@H](O)[C@H]1O [Benzoylpaeoniflorin] (compound dose: 10 uM)	0.956 ± 0.034	0.893 ± 0.11
C=C1C(=O)O[C@H]2C[C@@H](C)[C@@H]3CCC(=O)[C@@]3(C)[C@@H](OC(C)=O)[C@H]12 [Ergolide] (compound dose: 10 uM)	0.992 ± 0.072	0.246 ± 0.13
COC(=O)C1=CO[C@@H](O[C@@H]2O[C@H](CO)[C@@H](O)[C@H](O)[C@H]2O)[C@H]2[C@@H]1C(=O)C[C@@H]2C [Verbenalin] (compound dose: 10 uM)	0.953 ± 0.052	0.834 ± 0.12
O=C(/C=C/c1ccc(O)c(O)c1)O[C@H](Cc1ccc(O)c(O)c1)C(=O)O [Rosmarinic acid] (compound dose: 10 uM)	1.11 ± 0.14	0.908 ± 0.18
C=C1CC[C@@H]2[C@](C)(CO)[C@H](O)CC[C@@]2(C)[C@H]1C/C=C1\C=COC1=O [Dehydroandrographolide] (compound dose: 10 uM)	0.984 ± 0.032	0.754 ± 0.058
CC1(C)CC[C@]2(C(=O)O)CC[C@]3(C)C(=CC[C@@H]4[C@@]5(C)CC[C@H](O[C@@H]6O[C@H](C(=O)O)[C@@H](O)[C@H](O)[C@H]6O[C@@H]6O[C@H](CO)[C@@H](O)[C@H](O)[C@H]6O)C(C)(C)[C@@H]5CC[C@]43C)[C@@H]2C1 [Zingibroside R1] (compound dose: 10 uM)	1.19 ± 0.15	1.06 ± 0.15
